# miR122 inh: inhibitors of miR-122 in Huh7 cells; Huh7 miR-122 Renilla luciferase sensor, 48 h; neutral wells = 0, positive control = 100; activation (reporter increase), % at 12.5 µM; hit rate 0.3% among 340,000;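 active means mean replicate activation score at least 90 and every replicate individually at or above 90; inconclusive means only one of the two criteria met; inactive means neither criterion met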;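 further: higher luciferase means less miR-122 activity so hits act as miR-122 inhibitors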
# N-glyco inh: blocks N-linked glycosylation in D54 reporter cells | D54 ERlucT glycosylation luciferase reporter, 24 h; percent of 100 nM tunicamycin response | reporter increase, % at 12.5 µM | hit rate 0.23% among 360,000;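 active means mean luciferase reporter signal, scaled so untreated is 0 and the glycosylation-blocking control 100, at or above a set limit in every replicate; inconclusive means mean reaches the limit but not every replicate does; inactive means mean below the limit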;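 further: luciferase carries N-glycosylation sites so blocking glycosylation raises the light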
# RAD54 inh: blocks human RAD54 Holliday junction branch migration | AID 602329 | Q92698 | FAM/BHQ fluorescence | inhibition, % at 10.4 µM | hit rate 0.14% among 360,000;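 active means mean normalized replicate activity at least 40 and at least half of replicates scoring 40 or more; inconclusive means only one of the two criteria met; inactive means mean below 40 and under half of replicates reaching 40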;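 further: inhibitors cause a drop in the FAM fluorescence signal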
# CendR NRP1 mod: modulators of CendR peptide binding to human neuropilin-1; O14786; FAM-RPARPAR peptide binding to NRP-1, fluorescence polarization; inhibition, % at 25 µM; hit rate 0.85% among 360,000; AID 602438;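 active means inhibition or corrected inhibition above about 18%, plus a signal ratio from 0.5 to 1.5, limit read from the data, passing the limit was not always enough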
# RAD52 inh: RAD52 (human) annealing inhibition; P43351; recombinant RAD52 DNA annealing, FRET fluorescence; inhibition, % at 18.7 µM; hit rate 0.46% among 360,000;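 active means every replicate showing at least 50% inhibition; inconclusive means mean inhibition at least 50% but not in every replicate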
# Target sequence (P43351 whole entry, looked up): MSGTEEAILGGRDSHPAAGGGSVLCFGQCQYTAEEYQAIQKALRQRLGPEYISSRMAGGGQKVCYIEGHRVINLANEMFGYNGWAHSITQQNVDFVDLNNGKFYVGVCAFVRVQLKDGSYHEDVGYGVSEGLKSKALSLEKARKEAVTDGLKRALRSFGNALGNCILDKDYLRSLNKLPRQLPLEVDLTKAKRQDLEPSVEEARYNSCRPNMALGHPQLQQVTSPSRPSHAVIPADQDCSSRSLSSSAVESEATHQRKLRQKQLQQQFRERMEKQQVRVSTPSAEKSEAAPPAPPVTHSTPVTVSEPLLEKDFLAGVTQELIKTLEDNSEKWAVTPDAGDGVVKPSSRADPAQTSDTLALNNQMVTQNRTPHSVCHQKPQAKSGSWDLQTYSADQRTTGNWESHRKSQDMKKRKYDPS
# FID counter: fluorescent intercalator displacement, NS3 helicase counter-screen; DNA fluorescent intercalator displacement, fluorescence; inhibition, % at 7.9 µM; hit rate 0.17% among 290,000; AID 1845; in the data active means inhibition above about 37%;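 further: higher means more ethidium bromide displaced from hairpin DNA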
# miR-27b qPCR: alters miR-27b levels in Huh7 cells, selectivity for miR-122 inhibitors. relative miR-27b level (unnormalised ratio), ratio at 35 µM. shares compounds with miR122 inh. Huh7 miR-27b levels, qRT-PCR, 48 h. 35 tested, under 10 active. AID 687039;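 active means compounds lowering miR-27b whose fitted half-maximal dose is at most twice their top tested dose; inconclusive means flat curve with moderate drop, or poor fit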
# DNA binder FP: counter-screen for RAD52 inhibitors: DNA binding compounds; shares compounds with RAD52 inh; Salmon sperm DNA/acridine orange FP displacement; AC50, µM; hit rate 8% among 1,000; AID 652128;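 active means fitted half-maximal concentration for signal loss at or below twice the highest dose tested, in every separate run, actives reach about 64 µM in these data; inconclusive means runs disagree, or flat partial signal loss, or poor fit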
# A number is an active result; n = inactive; u = inconclusive; x = no result shown. Sampled rows, rich in hits. Any-hit rate of the full collection: about 1.5%.
SMILES,miR122 inh,N-glyco inh,RAD54 inh,CendR NRP1 mod,RAD52 inh,FID counter,DNA binder FP,others
COc1ccc(-c2ccc(C3[C@H]4CNC[C@@H]3N4Cc3cc(F)ccc3F)cc2)cc1 (some centres not stated),x,x,x,x,n,x,x,
N#C[C@H]1[C@H](c2ccc(C#Cc3ccccc3F)cc2)[C@H](CO)N1C(=O)c1cccnc1,x,x,n,x,n,x,x,
Cc1noc(C)c1S(=O)(=O)N(C)C[C@H]1OCCCC[C@H](C)Oc2ccc(NS(=O)(=O)c3cccs3)cc2C(=O)N([C@@H](C)CO)C[C@H]1C,x,x,x,x,n,x,x,
CCN(CC)CCCN(C(=O)c1ccc(OC)cc1)c1nc(-c2ccc(OC)cc2)cs1,n,n,n,n,57,44,n,
O=C(Nc1ccn(CCCN2CCN(Cc3cccc4ccccc34)CC2)c(=O)n1)OCc1ccccc1,n,n,x,n,52,x,n,
CCOc1cc(C)c(S(=O)(=O)NC2CCCCC2)cc1C,198,n,n,n,x,n,x,miR-27b qPCR=n
C[C@@H]1CN([C@@H](C)CO)C(=O)c2cccc(NC(=O)C3CC3)c2O[C@H]1CN(C)Cc1ccc(C(=O)Nc2ccccc2N)cc1,n,x,n,x,n,x,x,
O=C(NCC[C@@H]1CC[C@@H](NS(=O)(=O)c2cccc(F)c2)[C@@H](CO)O1)C1CCCC1,n,x,n,x,n,x,x,
Cc1cccc2c1-c1sc(C(=O)NCCCN3CCC(C)CC3)cc1CO2,n,n,n,n,61,n,n,
O=S(=O)(Nc1cccc2[nH]ncc12)c1ccc(F)c2ncccc12,x,x,x,x,x,x,x,miR-27b qPCR=n
CCOc1cccc2sc(N(CCCN(C)C)C(=O)c3ccc(S(=O)(=O)N4CCc5ccccc5C4)cc3)nc12,n,n,n,n,54.9,n,n,
C[C@H](CO)N1C[C@H](C)[C@@H](CN(C)C)Oc2ccc(NS(=O)(=O)c3ccccc3)cc2CC1=O,n,x,n,x,n,x,x,
CCN(CC)CCNc1ccc(CO)c2oc3cc(Cl)ccc3c(=O)c12,n,34.8,104.8,n,56.6,x,n,
CCCCNS(=O)(=O)c1ccc2nc(-c3cccnc3)cc(C(=O)NC(C)CC)c2c1 (configuration not stated),u,n,n,n,n,n,x,miR-27b qPCR=n
CCN(Cc1ccccc1)S(=O)(=O)c1ccc(C(=O)N(CCCN(C)C)c2nc3cc(OC)ccc3s2)cc1,x,n,x,n,58.9,x,n,
C[C@H]1CN([C@@H](C)CO)C(=O)c2cc(NS(=O)(=O)c3ccccc3)ccc2O[C@H]1CN(C)S(=O)(=O)c1ccc(F)cc1,n,x,x,x,x,x,x,
C[C@H](CO)N1C[C@H](C)[C@@H](CN(C)Cc2ccccc2C(F)(F)F)OCc2ccccc2-c2ccccc2C1=O,x,x,x,x,n,x,x,
C[C@@H]1CCCCO[C@H](CN(C)Cc2ccc3c(c2)OCO3)[C@H](C)CN([C@@H](C)CO)C(=O)c2cc(NC(=O)Nc3ccc4c(c3)OCO4)ccc2O1,n,x,n,x,n,x,x,
COc1cc(OC)cc(C2=Cc3ccccc3C(CC(C)=O)N2c2ccc(C#CC3(N)CCCCC3)cc2)c1 (configuration not stated),x,x,x,n,91,x,n,
C#CCOCCOCCOCCNc1nc(N2CCN(C(=O)[C@H]([C@@H](C)CC)n3cc([C@@H](N)CO)nn3)CC2)nc(N2CCN(C(=O)[C@H](CCCCN)n3cc([C@@H](N)C(C)CC)nn3)CC2)n1 (some centres not stated),x,n,n,n,57.4,51.8,n,
CCCCCCCCCCOC(=O)Cn1c(COc2cccc(C)c2)[n+](C)c2ccccc21,x,n,52,n,80,n,u,
O=C(C[C@@H]1CC[C@H](NC(=O)Cc2ccccn2)[C@H](CO)O1)NCCc1ccccc1,x,x,n,x,n,x,x,
Cc1cc(C)c(S(=O)(=O)NC2CC3CCC2C3)c(C)c1 (configuration not stated),125,n,n,n,n,n,x,miR-27b qPCR=n
O=C(CC(NC(=O)OCc1ccccc1)C(=O)O)OCc1ccccc1 (configuration not stated),x,n,n,n,n,n,x,
COc1ccc(S(=O)(=O)Nc2cccc3c2O[C@H](CN(C)CC2CC2)[C@H](C)CN([C@H](C)CO)C3=O)cc1,n,x,n,x,n,x,x,
SMILES,miR122 inh,N-glyco inh,RAD54 inh,CendR NRP1 mod,RAD52 inh,FID counter,DNA binder FP,others
CN(C)CCCOc1ccc(-c2cc3nc(NCc4cccnc4)n(C)c(=O)c3s2)cn1,n,n,n,n,60.3,x,n,
COc1ccc(S(=O)(=O)Nc2ccc3cn[nH]c3c2)cc1C,x,n,x,n,n,n,x,
COc1ccc(-c2csc(N(CCCN(C)C)C(=O)c3ccc(C)cc3)n2)cc1,n,n,n,n,54,n,n,
COc1ccc(-c2csc(N(CCCN(C)C)C(=O)c3ccc(Br)cc3)n2)cc1,n,n,n,22,58,n,n,
O=C(CC(F)(F)F)N1C[C@@H]2[C@H](c3ccccc31)[C@@H](CO)N2CC1CCCCC1,n,x,n,x,n,x,x,
Cc1ccc(OCC(O)CNC2CCCC2)c(C)c1 (configuration not stated),n,n,n,n,n,n,x,
O=C(Nc1ccc(S(=O)(=O)NCCc2ccccc2)cc1)c1ccncc1,x,n,n,n,n,n,x,
CCOC(=O)c1c(-c2ccccc2)oc2ccc(OCC)cc12,n,n,n,n,x,n,x,
CN(C)CCNc1ncnc2c1sc1nc(-c3ccccc3)c3c(c12)CCCC3,n,n,n,n,70,n,n,
COc1cccc(S(=O)(=O)NCC(=O)N2CCCCCC2)c1,n,n,n,n,108.4,n,n,
C#CCOCCOCCOCCNc1nc(N2CCN(C(=O)[C@H](CCCCN)n3cc(CN)nn3)CC2)nc(N2CCN(C(=O)[C@H](CO)n3cc([C@@H](N)C(C)C)nn3)CC2)n1,n,n,n,n,59.8,x,n,
CN1C(=O)c2cc(NC(=O)C3CC3)ccc2OC[C@H]2O[C@@H](CC(=O)Nc3cccc(Cl)c3)CC[C@@H]21,x,x,x,x,n,x,x,
CCN(CC)CCCN(C(=O)c1ccccc1C)c1nc(-c2ccc(OC)cc2)cs1,n,n,n,n,n,n,x,
COCCN1CCn2c(nc3cc(NC(C)=O)ccc32)C1,n,n,n,n,n,n,x,
CC(=O)NC(c1cccc(F)c1)c1nc(-c2cccc(C(=O)O)c2)cs1 (configuration not stated),n,n,n,n,n,x,x,
CCCCCCCCCCOC(=O)Cn1c(COc2ccccc2)[n+](C)c2ccccc21,x,n,u,n,70,n,n,
CCCC(=O)Nc1ccc2c(c1)OC[C@H](C)N(C(=O)c1ccccc1F)C[C@@H](C)[C@H](OC)CN(C)C2=O,n,x,x,x,x,x,x,
CCC(=O)N(C)C[C@H]1Oc2ncc(-c3ccccc3OC)cc2C(=O)N([C@H](C)CO)C[C@@H]1C,n,x,n,x,n,x,x,
O=C1c2cccc(NCCCNCCO)c2C(=O)c2cccc(NCCCNCCO)c21,n,n,x,n,91,x,1.5µM,
COCCN1CCn2c(nc3cc(Nc4nnc(C)c5ccccc45)ccc32)C1,x,n,x,n,72,n,n,
Cc1n[nH]c(=O)nc1NCc1ccccc1,n,n,n,n,x,n,x,
O=C(NCC[C@H]1CC[C@@H](NC(=O)C2CC2)[C@H](CO)O1)c1cnccn1,x,x,n,x,n,x,x,
NCCCC[C@H](NC(=O)C1CCNCC1)c1nnc([C@@H](N)Cc2ccc(O)cc2)o1,n,n,n,n,73.9,n,n,

# Compound activity: PubChem BioAssay, several laboratories
